# Several values for one entry are separate records, joined by “and”; a condition that tells them apart may be missing. Identical values can stand only once. Values without a mark were called inactive. Inconclusive results are not listed. Where a call stands in place of a potency, no number is given. Activity calls are given as the source filed them. Unless noted, calls come from the whole dose curve; as a rule, active = well fitted curve in the direction sought with a large enough effect in the repeat runs; inconclusive = weak or mixed curves; inactive = no such curve, though single readings can be large; an effect the other way counts as inactive or inconclusive.
# Assays:
# [1] = qHTS assay to identify small molecule agonists of the hypoxia (HIF-1) signaling pathway - cell viability counter screen (AID 1224844; calls by dose curve; note: nearly all actives have a fitted effect of over 50% in size)
# Procedure, shortened: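 Luminescent ATP content (CellTiter-Glo, 30 min, room temperature) served as the viability measure in HRE-bla ME-180 cells exposed to compounds for 17 hrs in low-serum medium (0.5% dialyzed FBS).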
# [2] = qHTS assay to identify small molecule agonists of H2AX (AID 1224845; active = well fitted activation curve with a large enough effect in the signal ratio in the repeat runs, not every such curve was filed as active; the % refers to the signal ratio)
# Procedure, shortened: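 Phospho-H2AX Ser139 measured by HTRF (ex 320 nm; em 665 and 620 nm) after 24 hr antibody incubation. Compounds, 15 concentrations, 0.76% DMSO, were applied to CHO-K1 cells for 3hr at 37C before lysis.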
# [3] = qHTS assay to identify small molecule agonists of H2AX - cell viability counter screen (AID 1224847; calls by dose curve; note: top concentration of the series differs between compounds; nearly all actives have a fitted effect of over 30% in size)
# Procedure, shortened: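 Viability of CHO-K1 (wild type) cells after 3 hr compound exposure was measured by CellTiter-Glo luminescence.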
# [4] = qHTS assay to identify small molecule antagonists of the estrogen related receptor (ERR) signaling pathway from Tox21 library (AID 1224848); note: nearly all actives have a fitted effect of over 50% in size
# Procedure, shortened: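 Antagonist-mode screen of the Tox21 10K library in an NTP-provided ERR reporter cell line; 18 h compound exposure at 37 C, luminescence measured with ONE-Glo.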
# [5] = qHTS RealTime-Glo MT Cell Viability Assay in HepG2 cells - 24 hour (AID 1224867); note: nearly all actives have a fitted effect of over 50% in size
# Procedure, shortened: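 Cells + NanoLuc/prosubstrate dispensed (600 cells/well) → 5 h at 37 C/5% CO2 → compounds in DMSO transferred → 40 h incubation at 37 C, luminescence read at 0, 8, 16, 24, 32, 40 h.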
# [6] = qHTS RealTime-Glo MT Cell Viability Assay in HEK293 cells - 32 hour (AID 1224868); note: nearly all actives have a fitted effect of over 50% in size; note: potency is the fitted concentration of half-maximal effect; for activity change, negative = cytotoxic: top concentration of the series differs between compounds
# Procedure, shortened: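 Tox21 10K qHTS, HEK293, 600 cells/well, RealTime-Glo reagent co-dispensed with cells; 5 h preincubation, compound by pintool, 37 C, luminescence at 0–40 h.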
# [7] = A CellTox Green Cytotoxicity Assay to monitor cytotoxicity in HEK293 cells - 0 hour (AID 1224869); note: nearly all actives have a fitted effect of over 50% in size
# Procedure, shortened: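 Each value comes from one timepoint of a single continuous run in which HEK293 cells with CellTox Green were exposed to compound for up to 40 h at 37 C, dye fluorescence rising with cell death.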
# [8] = qHTS RealTime-Glo MT Cell Viability Assay in HepG2 cells - 40 hour (AID 1224870); note: nearly all actives have a fitted effect of over 50% in size
# Procedure, shortened: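 Real-time viability: cells seeded at 600 per well together with NanoLuc and cell-permeant prosubstrate, compounds added after 5 h incubation. Luminescence tracked at 0, 8, 16, 24, 32 and 40 h of exposure.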
# [9] = qHTS assay to identify small molecule agonists of the estrogen related receptor (ERR) signaling pathway from Tox21 library (AID 1224849; calls by dose curve; note: nearly all actives have a fitted effect of over 15% in size); conditions: ERR reporter cell line, ONE-Glo luciferase, 18 h; at 92.4 µM (top of the series) unless noted
# Procedure, shortened: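 We plated ERR reporter cells, waited 6 h, added compounds in DMSO by pin tool and incubated them 18 h at 37 C. ONE-Glo was then added and luminescence read after 30 min.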
# [10] = qHTS assay to identify small molecule agonists of the hypoxia (HIF-1) signaling pathway (AID 1224846; active = well fitted activation curve with a large enough effect in the signal ratio in the repeat runs, not every such curve was filed as active; the % refers to the signal ratio)
# Procedure, shortened: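 Measured by blue/green FRET after loading CCF4-AM: beta-lactamase expressed from a hypoxia response element in ME-180 cells. Test agents were delivered in DMSO and left 17 hrs; cells had been plated 5 hrs earlier in low-serum (0.5% dialyzed FBS) medium.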
smiles,measurement,setting,value
OCCCC1CCCCC1,Potency,[1],inactive
same,outcome,[2],inactive
same,Potency,[3],inactive
same,Potency,[4],inactive
same,Potency,[5],inactive
same,Potency,[6],inactive
same,Potency,[7],inactive
same,Potency,[8],inactive
COc1ccccc1OCC(O)CN1CCN(CC(=O)Nc2c(C)cccc2C)CC1 (stereo unspecified),Potency,[1],inactive
same,outcome,[2],inactive
same,Potency,[3],inactive
same,Potency,[5],inactive
same,Potency,[6],inactive
same,Potency,[7],inactive
same,Potency,[8],inactive
NC(=O)COCCN1CCN(C(c2ccccc2)c2ccc(Cl)cc2)CC1 (stereo unspecified),Potency,[1],inactive
same,outcome,[2],inactive
same,Potency,[3],inactive
same,Potency,[4],inactive
same,Potency,[5],inactive
same,Potency,[6],inactive
same,Potency,[7],inactive
same,Potency,[8],inactive
CC/C=C\CC/C=C/C(OCC)OCC,Potency,[1],inactive
same,outcome,[2],inactive
same,Potency,[3],inactive
same,Potency,[4],inactive
same,Potency,[6],inactive
same,Potency,[7],inactive
same,Potency,[8],inactive
O=C(O)c1ccccc1OP(=O)(O)O,Potency,[1],inactive
same,outcome,[2],inactive
same,Potency,[3],inactive
same,Potency,[4],inactive
same,Potency,[5],inactive
same,Potency,[6],inactive
same,Potency,[7],inactive
same,Potency,[8],inactive
CC/C=C\CCOC(C)=O,Potency,[1],inactive
same,outcome,[2],inactive
same,Potency,[3],inactive
same,Potency,[4],inactive
same,"activity change, positive = activation",[9],8.11%
same,Potency,[6],inactive
same,Potency,[8],inactive
CCOC(=O)Nc1ccc(NCc2ccc(F)cc2)nc1N,Potency,[1],inactive
same,outcome,[2],inactive
same,Potency,[3],inactive
same,"activity change, positive = activation",[9],-17.8% [at 42.5 µM]
same,Potency,[5],inactive
same,Potency,[6],inactive
same,Potency,[8],inactive
CC(C)NCCCC1(C(N)=O)c2ccccc2-c2ccccc21,Potency,[1],inactive
same,outcome,[2],inactive
same,Potency,[3],inactive
same,Potency,[4],inactive
same,"activity change, positive = activation",[9],9.55% [at 42.5 µM]
same,Potency,[6],inactive
same,Potency,[7],inactive
same,Potency,[8],inactive
CCn1ccnc1CC1COc2ccccc2O1 (stereo unspecified),Potency,[1],inactive
same,outcome,[2],inactive
same,Potency,[3],inactive
same,Potency,[4],inactive
same,"activity change, positive = activation",[9],8.29% [at 42.5 µM]
same,Potency,[5],inactive
same,Potency,[6],inactive
same,Potency,[8],inactive
CC(C)(O)C#CC(C)(C)O,Potency,[1],inactive
same,Potency,[3],inactive
same,Potency,[4],inactive
same,"activity change, positive = activation",[9],4.8%
same,Potency,[5],inactive
same,Potency,[6],inactive
same,Potency,[7],inactive
same,Potency,[8],inactive
Oc1ccc(C2CNCCc3c2cc(O)c(O)c3Cl)cc1 (stereo unspecified),Potency,[1],inactive
same,outcome,[10],inactive
same,Potency,[3],inactive
same,Potency,[5],inactive
same,Potency,[6],inactive
same,Potency,[7],inactive
same,Potency,[8],inactive
NS(=O)(=O)c1cc2c(cc1Cl)NC(C1CC3C=CC1C3)NS2(=O)=O (stereo unspecified),Potency,[1],inactive
same,outcome,[2],inactive
same,Potency,[3],inactive
same,Potency,[5],inactive
same,Potency,[6],inactive
same,Potency,[7],inactive
same,Potency,[8],inactive
CCN1CCC[C@H]1CNC(=O)c1cc(S(N)(=O)=O)ccc1OC,Potency,[1],inactive
same,outcome,[2],inactive
same,Potency,[3],inactive
same,Potency,[5],inactive
same,Potency,[6],inactive
same,Potency,[8],inactive
CC(C)NC(=O)NC(C)C,Potency,[1],inactive
same,outcome,[2],inactive
same,Potency,[4],inactive
same,Potency,[5],inactive
same,Potency,[6],inactive
same,Potency,[7],inactive
same,Potency,[8],inactive
OC(CCN1CCCCC1)(c1ccccc1)C1CC2C=CC1C2 (stereo unspecified),Potency,[1],inactive
same,outcome,[2],inactive
same,Potency,[3],inactive
same,Potency,[5],inactive
same,Potency,[6],inactive
same,Potency,[7],inactive
same,Potency,[8],inactive
CCN1CCC[C@H]1CNC(=O)c1c(O)c(Cl)cc(Cl)c1OC,Potency,[1],inactive
same,outcome,[2],inactive
same,Potency,[3],inactive
same,Potency,[5],inactive
same,Potency,[6],inactive
same,Potency,[7],inactive
same,Potency,[8],inactive
CCN(CC)CCOCCOC(=O)C1(c2ccccc2)CCCC1,Potency,[1],inactive
same,outcome,[2],inactive
same,Potency,[3],inactive
same,Potency,[5],inactive
same,Potency,[6],inactive
same,Potency,[7],inactive
same,Potency,[8],inactive
Nc1ccc(S(=O)(=O)Nc2ccnn2-c2ccccc2)cc1,"activity change, negative = cytotoxicity",[1],-2.16% [at 15.8 µM]
same,outcome,[2],inactive
same,Potency,[3],inactive
same,"activity change, negative = cytotoxicity",[5],1% [at 15.8 µM]
same,"activity change, negative = cytotoxic",[6],5.86% [at 15.8 µM]
same,"activity change, negative = cytotoxic",[8],0.768% [at 15.8 µM]
NCCc1cnc[nH]1,Potency,[1],inactive
same,outcome,[2],inactive
same,Potency,[3],inactive
same,Potency,[6],inactive
same,Potency,[8],inactive
N=C(N)c1ccccc1,Potency,[1],inactive
same,outcome,[2],inactive
same,Potency,[3],inactive
same,Potency,[6],inactive
same,Potency,[7],inactive
same,Potency,[8],inactive
CC(C)(C)c1ccc(O)c(O)c1,Potency,[1],inactive
same,Potency,[3],inactive
same,Potency,[6],20.2 µM (active) and 13.8 µM (active)
same,Potency,[7],inactive
same,Potency,[8],inactive

# — PubChem BioAssay (Tox21)
